Source: PubChem BioAssay (NCI)
Compounds without any hit were thinned out: in the full panel of roughly 83,000, 20% have a hit.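 Cell lines were cultured in 96-well plates, exposed to a single compound concentration, and assessed for percent growth 48 hours later.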 Values without a mark were called inactive. Active and inactive are the calls of the source. How the source made its calls: active means growth percent below 10; inactive means the rest.

What follows are compounds tested on SK-MEL-5 melanoma (assay: NCI-60 one-dose screen, 48 h (100 = growth as untreated, 0 = no growth, -100 = all killed)). Conditions: 10 µM unless noted.

Compound | growth
NC(=O)CSSCC(N)=O | 98.4%
C=C(C)[C@@H]1CC[C@]2(C(=O)N3CCN(C)CC3)CC[C@]3(C)[C@H](CC[C@@H]4[C@@]5(C)CC[C@H](O)C(C)(C)[C@@H]5CC[C@]43C)[C@@H]12 | -67.7% (active)
O=C1Nc2cc(Cl)ccc2/C1=C\c1c(-c2ccc(F)cc2)nc2ccccn12 | -10.9% (active)
CCc1ccc(-c2cn3ccnc3c(-c3ccc4ncn(Cc5ccccc5)c4c3)n2)cc1 | 52.1%
CCOC(=O)c1cc(C(=O)c2ccc(OC)c(OC)c2)n2ccc(/C=C/c3cc[n+](CC(=O)c4ccc(OC)c(OC)c4)cc3)cc12 | 98%
COc1cc(/C=C\c2cc(OC)c(OC)c(OC)c2)cc(NC(=O)/C=C/c2cc(OC)c(OC)c(OC)c2)c1OC | -45.3% (active)
CN1C(N2CCN(S(=O)(=O)c3ccccc3)CC2)=NS(=O)(=O)c2ccccc21 | 104%
O=C1Nc2ccccc2/C1=C\c1c(-c2ccc(F)cc2)nc2ccccn12 | 58%
OCc1cnc2ccccc2c1NC1CCCCCC1 | 59.7%
Oc1c(Cl)cc(Cl)c(Cl)c1CNCCNCc1c(O)c(Cl)cc(Cl)c1Cl | -1.48% (active)
CN1[C@@H]2CC[C@H]1/C(=C\c1ccccc1)C(=O)/C2=C/c1ccccc1 | 43.9%
O=C1c2c(c3c4cccc(F)c4[nH]c3c3ccc4ccccc4c23)C(=O)N1O | 9.72% (active)
CN(C)CCC(=O)c1ccc([N+](=O)[O-])cc1 | 99%
Cc1ccc(-c2nc3ccccn3c2/C=C2/C(=O)Nc3cc(Cl)ccc32)cc1 | 71.9%
CC(=O)[C@@H]1CC[C@]2(C(N)=O)CC[C@]3(C)[C@H](CC[C@@H]4[C@@]5(C)CCCNC(C)(C)[C@@H]5CC[C@]43C)[C@@H]12 | 75.9%
CC(C)N1C(=O)S/C(=C2/SC(=O)N(C(C)C)C2=O)C1=O | 93.9%
NS(=O)(=O)c1ccc(CCN2C(=O)C3C(C2=O)C2(Cl)C(Cl)=C(Cl)C3(Cl)C2(Cl)Cl)cc1 (stereo not given) | 92.9%
Nc1c(S(=O)(=O)O)cc2c3c(cccc13)C(=O)OC2=O | 102%

Compound | growth
O=C(CCN1CCCC1)c1ccc([N+](=O)[O-])cc1 | 101%
O=C1Nc2ccc(F)cc2/C1=C\c1c(-c2ccccc2)nc2ccccn12 | 61.5%
O=Cc1ccc(-c2cn3ccnc3c(-c3ccc4ncn(Cc5ccccc5)c4c3)n2)cc1 | 43.5%
N#C/C(=C\c1ccc(C(F)(F)F)cc1)c1cc2ccccc2[nH]1 | 95.6%
O=C1c2cccc3c(-c4ccc5c(c4)ncn5C4CCCCC4)ccc(c23)C(=O)N1c1nc2ccccc2s1 | 74.6%
Cc1cccc(-c2cn3ccnc3c(-c3ccc4ncn(Cc5ccccc5)c4c3)n2)c1 | 89.9%
CCOC(=O)C1=C(CCl)NC(=O)NC1c1ccc2c(c1)OCO2 (stereo not given) | 9.17% (active)
CCCN1[C@@H]2CC[C@H]1/C(=C\c1ccc(OC)c(OC)c1)C(=O)/C2=C/c1ccc(OC)c(OC)c1 | 18.1%
COc1ccc(C(=O)C2C(C#N)C(C#N)C3c4ccccc4C=CN23)cc1 (stereo not given) | 84.2%
O=C(C[n+]1cccc2ccccc21)c1ccc(O)c(O)c1 | 82.7%
COc1ccc(C(=O)c2nc3ccccc3n2CC(=O)c2ccc(F)cc2)cc1 | 88%
CC(=O)[C@@H]1CC[C@]2(CO)CC[C@]3(C)[C@H](CC[C@@H]4[C@@]5(C)CCCNC(C)(C)[C@@H]5CC[C@]43C)[C@@H]12 | 92.7%
NS(=O)(=O)c1ccc(CCN2C(=O)C=CC2=O)cc1 | 104%
Nc1ccccc1NC(=O)c1ccc(-n2nc(-c3ccccc3)c3ccccc32)cc1 | 82.9%
N#CC1C(C#N)C2c3ccccc3C=CN2C1C(=O)c1ccc(Br)cc1 (stereo not given) | 90.8%
O=C(CNCCN1CCOCC1)N1c2cccc3cccc(c23)N(C(=O)CNCCN2CCOCC2)C1c1cn(-c2ccccc2)nc1-c1cccc([N+](=O)[O-])c1 | 57.7%
C=C(C)[C@@H]1CC[C@]2(C(=O)N[C@H](CO)Cc3ccccc3)CC[C@]3(C)[C@H](CC[C@@H]4[C@@]5(C)CCCNC(C)(C)[C@@H]5CC[C@]43C)[C@@H]12 | -95.5% (active)
